Screening results as filed in PubChem.
This is one part of a sample in which hits are shown more often than they occur.
C diff HTS = C. difficile growth inhibitors, primary screen, HTS; Clostridium difficile clinical isolate growth, OD600, 24 h; active compounds read low; growth activity, negative = inhibition, % at 16 µg/mL (by protocol); 86,000 compounds, 0.25% hits; AID 1259249, 2017;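 active = mean growth activity at or below -80% and every replicate also at or below -80%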
Large screens that a line does not name were inactive; ! = a repeat was not active.

O=C(Nc1ccccc1)N1C[C@@H]2N[C@H](C1)[C@@H]2c1ccc(/C=C/c2ccccc2)cc1	C diff HTS -97
C[C@@H]1CN([C@H](C)CO)C(=O)c2cc(NC(=O)Cc3ccccc3)ccc2O[C@H]1CN(C)C(=O)Nc1cccc2ccccc12	none
CO[C@H]1CN(C)C(=O)c2cc(NC(=O)Nc3ccc(Cl)c(Cl)c3)ccc2OC[C@@H](C)NC[C@H]1C	C diff HTS -97
CNC[C@@H]1OCCCC[C@H](C)Oc2ccc(NC(=O)NC(C)C)cc2C(=O)N([C@@H](C)CO)C[C@@H]1C	none
Cc1ccccc1-c1ccc([C@@H]2[C@H](CO)N3CCCCN(CC4CCOCC4)C[C@@H]23)cc1	none
C[C@H](CO)N1C[C@H](C)[C@@H](CN(C)Cc2ccc(C(=O)O)cc2)Oc2cc(/C=C/c3ccccc3)ccc2S1(=O)=O	none
CN(C)CC(=O)N[C@H]1CC[C@H](CCNC(=O)Nc2ccc(Cl)cc2)O[C@H]1CO	none
O=C(NCC[C@@H]1CC[C@H](NC(=O)C2CCC2)[C@H](CO)O1)Nc1ccc(Cl)cc1	none
Cc1ccccc1S(=O)(=O)N1CC[C@@H]2[C@H](CO)N(C)c3ccc(Br)cc3[C@@H]21	none
COCC#Cc1cnc2c(c1)C(=O)N([C@H](C)CO)C[C@@H](C)[C@@H](CN(C)C)O2	none
CO[C@@H]1CN(C)C(=O)c2cc(NC(=O)Nc3ccc(Cl)cc3)ccc2OC[C@H](C)NC[C@@H]1C	none
O=C(NCC[C@@H]1CC[C@H](NC(=O)C2CC2)[C@@H](CO)O1)Nc1ccc(C(F)(F)F)cc1	C diff HTS -94
C[C@@H]1CN([C@@H](C)CO)C(=O)c2cc(NC(=O)c3ccncc3)ccc2O[C@@H]1CN(C)Cc1ccc(C(=O)O)cc1	none
CO[C@H]1CN(C)C(=O)c2cc(NC(=O)Nc3ccc(Cl)c(Cl)c3)ccc2OC[C@@H](C)NC[C@@H]1C	C diff HTS -96
O=C(Nc1ccccc1)N1C[C@@H]2N[C@H](C1)C2c1ccc(-c2ccccc2)cc1 (stereo partly drawn)	none
COc1ccccc1NC(=O)N1C[C@@H]2N[C@H](C1)C2c1ccc(/C=C/c2ccccc2)cc1 (stereo partly drawn)	none
CO[C@H]1CN(C)C(=O)c2cc(NC(=O)Nc3ccc(Cl)cc3)ccc2OC[C@@H](C)NC[C@H]1C	none
O=C(c1ccc(F)cc1)N1C[C@@H]2N[C@H](C1)C2c1ccc(/C=C/c2ccccc2)cc1 (stereo partly drawn)	C diff HTS -99!
O=C(NCC[C@H]1CC[C@H](NC(=O)C2CC2)[C@H](CO)O1)Nc1ccc(Cl)cc1	none
C/C=C/c1ccc(C2[C@@H]3CN(S(=O)(=O)c4ccc(C)cc4)C[C@H]2N3)cc1 (stereo partly drawn)	none
COCC(=O)N(C)C[C@H]1Oc2ncc(-c3ccccc3F)cc2C(=O)N([C@H](C)CO)C[C@@H]1C	none
O=C(c1ccncc1)N1C[C@@H]2N[C@H](C1)C2c1ccc(/C=C/c2ccccc2)cc1 (stereo partly drawn)	none
C[C@H]1CN([C@@H](C)CO)S(=O)(=O)c2ccc(C#Cc3cccc(F)c3)cc2O[C@@H]1CN(C)C	none
